A short description of assay [1]: small molecules captured by biotinylated probe aFSTL3 – biochemical, small-molecule microarray, fluorescence 635/667, stem cell growth factor project, primary screen (AID 1064).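 Also: measures binding of the biotinylated anti-FSTL3 antibody to printed compounds.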 The following applies: higher = more signal.
The nature of assay [2]: binders from COS7 lysate, DM2A8 probe, primary screen, torsin A project, cell lysate, small-molecule microarray, fluorescence 635/667 (AID 1065). The following applies: higher = more signal, COS7 lysate expressing mutant human TOR1A.
Assay [3] is described as follows: small molecules captured by biotinylated probe aFGF2 – biochemical, small-molecule microarray, fluorescence 635/667, stem cell growth factor project, primary screen (AID 1067).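 Also: measures binding of biotinylated aFGF2 protein to printed compounds on slides; z-score merges feature fluorescence and signal-to-noise across triplicate slides.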 The following applies: higher = more signal.
The nature of assay [4]: small molecules captured by biotinylated probe aFGF10 – biochemical, small-molecule microarray, fluorescence 635/667, stem cell growth factor project, primary screen (AID 1071).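 Also: score merges 667 nm spot intensity and signal to noise from triplicate slides.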 The following applies: higher = more signal.
Assay [5] deals with Neurogenic locus notch homolog protein 2 (Homo sapiens) (UniProt Q04721). The assay can be described thus: small molecules binding Notch2 protein – biochemical, small-molecule microarray, 635 nm fluorescence, stem cell growth factors, primary screen (AID 1073). The following applies: higher = more signal.
Assay [6] deals with Pro-neuregulin-1, membrane-bound isoform (Homo sapiens) (UniProt Q02297). Description: small molecules binding neuregulin-1 protein – biochemical, small-molecule microarray, fluorescence 635/667, psychiatric disease protein project, primary screen (AID 1075).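 Also: score combines 667 nm spot fluorescence with signal to noise.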 The following applies: NRG1 binding, 635 nm fluorescence, higher = more signal.
Pro-neuregulin-1, membrane-bound isoform (Homo sapiens), sequence (Q02297 whole entry, looked up, the tested form may be a part, canonical isoform): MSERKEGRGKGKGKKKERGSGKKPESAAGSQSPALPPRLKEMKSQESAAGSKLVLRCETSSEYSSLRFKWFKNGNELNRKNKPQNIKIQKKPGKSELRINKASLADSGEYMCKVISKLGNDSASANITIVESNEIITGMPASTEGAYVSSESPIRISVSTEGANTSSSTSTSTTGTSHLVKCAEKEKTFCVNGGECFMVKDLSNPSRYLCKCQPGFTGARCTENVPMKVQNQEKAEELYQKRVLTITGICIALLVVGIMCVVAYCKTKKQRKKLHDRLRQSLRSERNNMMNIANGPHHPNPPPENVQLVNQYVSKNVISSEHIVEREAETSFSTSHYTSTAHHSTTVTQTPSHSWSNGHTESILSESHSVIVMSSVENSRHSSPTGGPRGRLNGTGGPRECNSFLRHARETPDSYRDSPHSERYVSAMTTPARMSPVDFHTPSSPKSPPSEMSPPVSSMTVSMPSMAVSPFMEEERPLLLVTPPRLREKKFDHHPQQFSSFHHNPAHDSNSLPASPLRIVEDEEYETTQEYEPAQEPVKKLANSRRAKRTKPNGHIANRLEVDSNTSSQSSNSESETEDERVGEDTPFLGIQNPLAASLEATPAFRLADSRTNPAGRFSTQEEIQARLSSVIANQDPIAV
Assay [7] has as its system Neuregulin-1 EGF-like domain. Description: small molecules binding NRG1 EGF domain – biochemical, small-molecule microarray, 635 nm fluorescence, primary screen (AID 1081).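 Also: binding of the protein to compounds printed on small-molecule microarray slides.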 The note with it: higher = more signal.
Assay [8] in a line: FRG1 expression reporter modulators in myotubes – cell-based, C2C12 myotubes, firefly/Renilla luciferase, luminescence, FRG1 inhibition for FSHD, primary screen (AID 1084). The following applies: FRG1 promoter luciferase, higher = more signal, called active from +8 up or from −8 down.
The nature of assay [9]: small molecules captured by biotinylated probe aFST – biochemical, small-molecule microarray, fluorescence 635/667, stem cell growth factor project, primary screen (AID 1086).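 Also: score merges 667 nm fluorescence with signal-to-noise of each printed compound spot.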 The note with it: higher = more signal.
Assay [10] can be described thus: binders of probe aHhip on microarray, primary screen, stem cell growth factor project, biochemical, small-molecule microarray, fluorescence 635/667 (AID 1087).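 Also: score merges spot fluorescence at 667nm with spot signal to noise ratio.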 The following applies: higher = more signal.
Assay [11] relates to PRMT1 (protein arginine N-methyltransferase 1). Description: small molecules binding arginine methyltransferase PRMT1 – biochemical, small-molecule microarray, 635 nm fluorescence, primary screen (AID 1088).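 Also: binding of Prmt1 protein to compounds spotted on small-molecule microarray slides.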 The following applies: higher = more signal.
Assay [12] in a line: growth effects on S. cerevisiae YJM789 – YJM789 clinical isolate, OD600, 24 h, basal, primary screen (AID 1089).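 Also: growth of clinical yeast isolate S. cerevisiae YJM 789 seeded 1000 cells per well; test concentration not given here.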 The following applies: higher = more signal, called active from +8 up or from −8 down.
The nature of assay [13]: S. pombe growth modifiers, basal conditions – strain 972, OD600, 24 h, no modulator, primary screen (AID 1090).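 Also: basal condition with compound alone and no growth modifier present; test concentration not given here.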 The following applies: S. pombe 972 growth, higher = more signal, called active from +8 up or from −8 down.
A short description of assay [14]: budding yeast growth modifiers under rapamycin – strain BY4716, OD600, 96 h, primary screen (AID 1091). Also: test concentration not given here. The following applies: S. cerevisiae BY4716 + rapamycin, higher = more signal, called active from +8 up or from −8 down.
Assay [15] concerns the target Torsin-1A-interacting protein 2 (Homo sapiens) (UniProt Q8NFQ8). Description: small molecules binding lysate-expressed LULL1 – cell lysate, human LULL1 lysate, 635/667 nm fluorescence, primary screen (AID 1092).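 Also: probe is lysate of COS7 cells overexpressing human LULL1; score merges per-feature 667 nm fluorescence with signal-to-noise.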 The note with it: small-molecule microarray, hLULL1 lysate binding, 635 nm fluorescence; higher = more signal.
Assay [16] in a line: optical density change of DRC41 E. coli – strain DRC41, OD650, 24 h, E. coli filamentation project, primary screen (AID 1093).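 Also: MC1000 strain lacking acrAB efflux and sulA so SOS filamentation is blocked; test concentration not given here.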 The note with it: E. coli DRC41 growth, higher = more signal, called active from +8 up or from −8 down.
A short description of assay [17]: probe aLefty2 binding to arrayed compounds – biochemical, biotinylated probe, 635/667 nm fluorescence, primary screen (AID 1094).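 Also: score merges spot fluorescence near 667 nm with spot signal-to-noise ratio.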 The following applies: small-molecule microarray, higher = more signal.
Assay [18] relates to Noggin (protein binding on small-molecule microarray). Description: small molecules binding Noggin protein – biochemical, 635/667 nm fluorescence, primary screen (AID 1095).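 Also: score merges 667 nm feature fluorescence with signal to noise over triplicate slides.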 The following applies: 635 nm fluorescence, higher = more signal.
The target of assay [19] is Neurogenic locus notch homolog protein 3 (Homo sapiens) (UniProt Q9UM47). Description: small molecules binding NOTCH3 protein – biochemical, 635/667 nm fluorescence, primary screen (AID 1096). The note with it: small-molecule microarray, 635 nm fluorescence, higher = more signal.
Neurogenic locus notch homolog protein 3 (Homo sapiens), sequence (Q9UM47 whole entry, looked up): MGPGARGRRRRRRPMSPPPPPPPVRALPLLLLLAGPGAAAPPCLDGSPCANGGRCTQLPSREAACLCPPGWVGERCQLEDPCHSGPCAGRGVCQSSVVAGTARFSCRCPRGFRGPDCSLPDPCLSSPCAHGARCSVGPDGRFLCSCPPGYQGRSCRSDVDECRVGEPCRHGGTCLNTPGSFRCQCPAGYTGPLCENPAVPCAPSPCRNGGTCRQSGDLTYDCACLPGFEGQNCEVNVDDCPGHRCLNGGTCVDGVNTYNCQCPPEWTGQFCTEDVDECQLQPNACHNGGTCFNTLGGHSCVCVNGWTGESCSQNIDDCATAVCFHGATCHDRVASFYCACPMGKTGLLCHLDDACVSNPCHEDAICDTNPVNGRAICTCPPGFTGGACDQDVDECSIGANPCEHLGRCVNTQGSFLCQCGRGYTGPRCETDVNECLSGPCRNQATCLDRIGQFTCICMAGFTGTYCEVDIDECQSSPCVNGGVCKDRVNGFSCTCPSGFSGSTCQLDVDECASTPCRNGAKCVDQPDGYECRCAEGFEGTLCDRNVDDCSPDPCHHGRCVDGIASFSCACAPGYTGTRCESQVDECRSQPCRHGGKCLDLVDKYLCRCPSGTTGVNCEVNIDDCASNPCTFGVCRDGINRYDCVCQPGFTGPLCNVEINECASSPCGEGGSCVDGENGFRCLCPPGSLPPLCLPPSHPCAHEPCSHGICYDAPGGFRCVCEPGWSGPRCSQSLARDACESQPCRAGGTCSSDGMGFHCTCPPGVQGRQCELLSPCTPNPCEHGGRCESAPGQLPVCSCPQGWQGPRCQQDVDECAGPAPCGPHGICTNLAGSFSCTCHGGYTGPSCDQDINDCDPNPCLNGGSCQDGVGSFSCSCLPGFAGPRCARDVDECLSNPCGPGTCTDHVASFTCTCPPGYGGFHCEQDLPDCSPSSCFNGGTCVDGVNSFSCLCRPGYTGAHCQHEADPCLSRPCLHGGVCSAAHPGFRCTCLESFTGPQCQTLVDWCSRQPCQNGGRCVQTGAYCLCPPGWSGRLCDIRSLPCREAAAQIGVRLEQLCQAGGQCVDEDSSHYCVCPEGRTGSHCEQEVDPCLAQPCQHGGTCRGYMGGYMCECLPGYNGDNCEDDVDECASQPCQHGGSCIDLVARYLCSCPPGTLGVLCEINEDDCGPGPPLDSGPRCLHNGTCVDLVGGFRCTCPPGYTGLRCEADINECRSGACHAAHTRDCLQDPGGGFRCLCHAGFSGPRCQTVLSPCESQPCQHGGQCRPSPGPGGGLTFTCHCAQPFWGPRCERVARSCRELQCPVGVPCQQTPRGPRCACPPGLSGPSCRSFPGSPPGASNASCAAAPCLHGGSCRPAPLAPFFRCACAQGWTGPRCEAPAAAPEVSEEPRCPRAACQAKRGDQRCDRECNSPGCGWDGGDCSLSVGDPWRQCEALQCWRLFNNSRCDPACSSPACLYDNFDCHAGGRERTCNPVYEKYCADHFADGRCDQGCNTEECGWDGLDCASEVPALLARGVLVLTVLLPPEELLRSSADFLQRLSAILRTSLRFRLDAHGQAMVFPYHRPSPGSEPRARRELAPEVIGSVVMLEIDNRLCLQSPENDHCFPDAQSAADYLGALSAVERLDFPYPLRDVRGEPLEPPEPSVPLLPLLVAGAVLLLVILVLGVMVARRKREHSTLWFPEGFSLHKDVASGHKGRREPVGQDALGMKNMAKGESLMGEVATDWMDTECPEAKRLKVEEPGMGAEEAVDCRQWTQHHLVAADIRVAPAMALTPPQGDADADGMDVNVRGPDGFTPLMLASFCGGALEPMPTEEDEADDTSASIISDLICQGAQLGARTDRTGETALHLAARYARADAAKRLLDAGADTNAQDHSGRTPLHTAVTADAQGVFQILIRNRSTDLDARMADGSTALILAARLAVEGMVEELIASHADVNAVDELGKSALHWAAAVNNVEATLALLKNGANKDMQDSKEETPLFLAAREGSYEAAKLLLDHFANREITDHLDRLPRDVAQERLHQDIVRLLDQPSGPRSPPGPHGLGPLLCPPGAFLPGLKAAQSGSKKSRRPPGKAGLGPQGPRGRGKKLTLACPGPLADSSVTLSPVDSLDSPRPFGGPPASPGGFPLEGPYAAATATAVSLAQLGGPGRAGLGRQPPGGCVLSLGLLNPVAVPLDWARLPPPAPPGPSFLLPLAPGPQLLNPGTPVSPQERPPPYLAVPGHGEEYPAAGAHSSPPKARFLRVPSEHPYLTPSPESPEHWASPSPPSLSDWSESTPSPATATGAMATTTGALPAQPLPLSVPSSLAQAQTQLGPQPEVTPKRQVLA
Assay [20] can be described thus: probe aEGFR binding to arrayed compounds – biochemical, biotinylated probe, 635/667 nm fluorescence, primary screen (AID 1097).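 Also: probe is a biotinylated anti-EGFR antibody binding compounds printed on slides; score combines fluorescence near 667 nm and signal to noise of each spot.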 The following applies: small-molecule microarray, higher = more signal.

Active and inactive are the calls of the source.

Torsin-1A-interacting protein 2 (Homo sapiens), sequence (Q8NFQ8 whole entry, looked up): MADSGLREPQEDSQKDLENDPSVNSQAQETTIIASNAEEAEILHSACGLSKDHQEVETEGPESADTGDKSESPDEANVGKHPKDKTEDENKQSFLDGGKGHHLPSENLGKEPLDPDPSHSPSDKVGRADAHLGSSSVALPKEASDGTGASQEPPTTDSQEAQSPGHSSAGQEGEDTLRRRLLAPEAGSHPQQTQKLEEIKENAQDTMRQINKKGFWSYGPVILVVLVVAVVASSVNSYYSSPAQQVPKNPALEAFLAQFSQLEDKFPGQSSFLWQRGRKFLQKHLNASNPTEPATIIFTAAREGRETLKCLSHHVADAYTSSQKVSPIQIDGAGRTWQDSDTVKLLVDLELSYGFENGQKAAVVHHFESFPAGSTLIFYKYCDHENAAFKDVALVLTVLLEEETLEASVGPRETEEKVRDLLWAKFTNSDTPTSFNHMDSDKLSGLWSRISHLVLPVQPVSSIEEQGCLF

On to `C=CCC(OC(C)=O)[C@@H]1[C@@H](N(Cc2ccc(-c3cccc(C(F)(F)F)c3)o2)C(=O)c2ccc(-c3ccccc3)cc2)c2cc(OCCCO)ccc2N1C(=O)Cc1ccc(OC)cc1` (stereo not given in full), for which the composite z-score in [1] was 0.365; in assay [2], -0.338; in assay [3], -0.1; in assay [4], -0.394; in assay [5], -0.654; in assay [6] it was -0.61. Also, the composite z-score is -0.663 in assay [7]; 0.258 in assay [9]; -0.0324 in [10]; -0.305 in assay [11]; -0.0364 in assay [15]; 0.0236 in assay [17]. Also, the composite z-score in assay [18] was -0.475; in assay [19], -1.16; in assay [20], -0.191. Moreover, the z-score in assay [8] was -0.981 (inactive); in [12], -0.933 (inactive); in [13] it was -1.88 (inactive); in assay [14] it was -0.82 (inactive); in [16], 1.84 (inactive).
Turning to `COc1ccc(C#Cc2ccc3c(c2)[C@]2(C(=O)N3)[C@H](c3ccc(O)cc3)N3[C@H](c4ccccc4)[C@H](c4ccccc4)OC(=O)[C@H]3[C@@H]2C(N)=O)cc1`, the composite z-score was 0.573 in assay [1]; 0.395 in assay [2]; 0.0519 in assay [3]; 0.889 in assay [4]; -0.695 in assay [5]; 1.68 in assay [6]. For the same compound, the composite z-score was 0.785 in assay [7]; -0.235 in assay [9]; -0.24 in assay [10]; 0.632 in [11]; 2.14 in [15]; -0.2 in [17]. Further, the figures for the composite z-score in assay [18], in assay [19] and in [20] were -0.877, -0.854 and -0.401, respectively. Further, the z-score in assay [8] was 0.532 (inactive); in assay [12], 1.46 (inactive); in assay [13], -1.02 (inactive); in [14] it was 2.73 (inactive); in [16], 1.68 (inactive).
With `COc1ccc(CCNC(=O)[C@@]2(Sc3ccc(C)cc3)CC(=O)N(Cc3ccccc3)[C@@H]2c2ccc(CO)cc2I)cc1`, the composite z-score was -1.07 in assay [1]; 0.461 in assay [2]; -0.187 in [3]; -0.111 in [4]; -0.0768 in assay [5]; 0.0114 in assay [6]. For the same compound, the composite z-score in assay [7] was 0.388; in assay [9], -0.32; in [10] it was -0.616; in assay [11], 0.471; in assay [15], 1.87; in assay [17], -0.337. The values for the composite z-score in [18], in assay [19] and in assay [20] were -0.814, -0.915 and -0.119, respectively. Moreover, the z-score in assay [8] is -1.58 (inactive); in assay [12], 0.44 (inactive); in assay [13], -1.66 (inactive); in [14] it was 2.72 (inactive); in assay [16], 0.485 (inactive).
For the compound `CCCCCCC#C[Si](O[C@H](c1ccccc1)c1cn(Cc2ccccc2)nn1)(C(C)C)C(C)C`, the composite z-score in assay [1] was -0.331; in [2] it was -0.0435; in [3] it was 0.0339; in assay [4], 0.388; in assay [5] it was 0.433; in [6] it was -0.0854. Moreover, the composite z-score in assay [7] is -0.0419; in assay [9], 0.129; in assay [10] it was 0.243; in assay [11] it was 0.63; in [15] it was 0.468; in assay [17], -0.0153. The figures for the composite z-score in assay [18], in [19] and in assay [20] were 0.977, 0.6 and 0.0334, respectively. Besides, the z-score in assay [8] was -0.494 (inactive); in assay [12] it was -0.501 (inactive); in [13] it was -1.19 (inactive); in assay [14], -0.287 (inactive); in assay [16] it was 2.25 (inactive).
For the compound `COC(=O)C(CC#Cc1ccc2c(c1)[C@]1(C(=O)N2)[C@H](C(=O)O)[C@H]2C(=O)O[C@H](c3ccccc3)[C@H](c3ccccc3)N2[C@@H]1c1ccc(OCCO)cc1)C(=O)OC`, the composite z-score in assay [1] is -0.0148; in assay [2], 1.74; in assay [3], -0.0144; in assay [4], 0.767; in assay [5], 1.17; in assay [6] it was 2.11. Further, the composite z-score in assay [7] is 1.31; in assay [9], 0.6; in [10], -0.0994; in assay [11] it was 1.55; in assay [15], 3.03; in [17], -0.0816. Moreover, the composite z-score in assay [18] was 0.245; in assay [19] it was 0.983; in assay [20], -0.0728. Moreover, the z-score in assay [8] is -1.19 (inactive); in assay [12], 0.299 (inactive); in assay [13], -1.91 (inactive); in assay [14], -1.38 (inactive); in assay [16], 3.49 (inactive).

The values are drawn from PubChem BioAssay.
